# Results filed as inconclusive are left out. A call without a number means that no potency is given here. The source made the active and inactive calls. Calls come from the whole dose curve; as a rule, active = well fitted curve in the direction sought with a large enough effect; inconclusive = small, poorly fitted or top-dose-only effect, or another doubt; inactive = no such curve, though single readings can be large; an effect the other way counts as inactive or inconclusive.
# Experiments:
# [1] = qHTS assay for measurement of the activity of small molecule inhibitors on Zika virus induced Caspase-3 activity in human astrocytoma cells (AID 1224859); conditions: SNB-19 ZIKV-induced caspase-3/7, luminescence, 6 h; series mostly up to 45.7 µM
# How it was run: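 In SNB-19 cells plated at 250 cells/well and grown 16-20 h, compounds were applied 1 h before ZIKV (2 FFU/cell). Six hours later caspase-3/7 luminescence was recorded.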
# [2] = qHTS assay to identify small molecule inhibitors of chordoma cells - UCH-1 (AID 1259355); conditions: UCH-1 chordoma viability, CellTiter-Glo, 48 h, combination, with auranofin plus four topoisomerase inhibitors; series mostly up to 46.1 µM; note: nearly all actives have a fitted effect of over 55% in size; note: potency is the fitted concentration of half-maximal effect
# How it was run: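 Screening used approved and investigational drugs in 15-point titration against 800 seeded cells per well. A fixed combination of auranofin with camptothecin, doxorubicin, rubitecan and topotecan followed compound addition, and growth was scored by CellTiter-Glo after 48hr.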
# [3] = Identifying Small Molecule Inhibitors of Pancreatic Cancer Stem Cells (SN12C, Adherent) (AID 1259358); conditions: viability/growth inhibition; series mostly up to 46.1 µM;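 note: cell survival measured after 48 h of compound exposure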; note: potency is the fitted concentration of half-maximal effect
# How it was run: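 Spheroids grown 14 days in stem cell media on hydrogel-coated nonadherent plates; 2D lines seeded directly. Compounds added after 4 h attachment, 48 h at 37C, 5% CO2; CellTiter-Glo luminescence normalized to DMSO (no inhibition) and no-cell wells (full inhibition).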
# [4] = Identifying Small Molecule Inhibitors of Pancreatic Cancer Stem Cells (SN12C, Spheroid) (AID 1259360); conditions: Potency: SN12C spheroid viability; series mostly up to 46.1 µM; note: potency is the fitted concentration of half-maximal effect
# How it was run: (§1)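 Luminescent ATP readout (CellTiter-Glo) quantifies surviving cells after a 48 h drug incubation. Normalization uses DMSO wells as no inhibition and media-only wells as full inhibition; bortezomib served as positive control.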
# [5] = Identifying Small Molecule Inhibitors of Pancreatic Cancer Stem Cells (A2780, Spheroid) (AID 1259357); conditions: Potency: A2780 spheroid viability; series mostly up to 46.1 µM;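 note: spheroids pre-formed over 14 days in stem cell medium on hydrogel; compound exposure lasted 48 h before the ATP luminescence read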
# How it was run: as §1
structure (smiles),measurement,setting,value
CCN(CC)CCOC(=O)c1ccc(N)cc1,Potency,[1],inactive
same,Potency,[2],inactive
COC(=O)[C@@H]1[C@H]2C[C@H]3c4[nH]c5ccccc5c4CCN3C[C@@H]2CC[C@@H]1O,Potency,[1],inactive
same,Potency,[2],inactive
COc1ccc(C2CC(c3ccccc3)=NN2c2ccc(S(N)(=O)=O)cc2)cc1 (centres undefined),Potency,[1],inactive
same,Potency,[3],inactive
same,Potency,[4],inactive
CC[C@]1(O)C[C@@H]2CN(CCc3c([nH]c4ccccc34)[C@@](C(=O)OC)(c3cc4c(cc3OC)N(C)[C@H]3[C@@](O)(C(=O)OC)[C@H](OC(C)=O)[C@]5(CC)C=CCN6CC[C@]43[C@@H]65)C2)C1,Potency,[1],inactive
same,Potency,[2],5.62 µM (active)
Clc1ccc(Cn2c(CN3CCCC3)nc3ccccc32)cc1,Potency,[1],inactive
same,Potency,[2],inactive
COc1cccc2c1CCCC2CCCN1CCN(C2CCCCC2)CC1 (centres undefined),Potency,[1],inactive
same,Potency,[3],16.6 µM (active)
CCCNC(=O)NS(=O)(=O)c1ccc(Cl)cc1,Potency,[1],inactive
same,Potency,[2],inactive
C[C@@H](O)[C@H]1C(=O)N2C(C(=O)O)=C(S[C@@H]3CN[C@H](C(=O)N(C)C)C3)[C@H](C)[C@H]12,Potency,[1],inactive
same,Potency,[2],inactive
C[N+](C)(C)CCCCCC[N+](C)(C)C,Potency,[1],inactive
same,Potency,[2],inactive
COc1cc(Nc2ncc(F)c(Nc3ccc4c(n3)NC(=O)C(C)(C)O4)n2)cc(OC)c1OC,Potency,[1],inactive
same,Potency,[5],inactive
CC1=C(/C=C/C(C)=C/C=C/C(C)=C/C(=O)Nc2ccc(O)cc2)C(C)(C)CCC1,Potency,[1],inactive
same,Potency,[2],inactive
same,Potency,[3],inactive
same,Potency,[4],23.5 µM (active)
OC[C@H]1O[C@@H](n2cnc3c2NC=NC[C@@H]3O)C[C@H]1O,Potency,[1],inactive
same,Potency,[5],inactive
same,Potency,[3],inactive
same,Potency,[4],inactive

# — PubChem BioAssay (NCATS)
